BCR signal inh – qHTS Assay to Find Inhibitors of Chronic Active B-Cell Receptor Signaling. ABC-DLBCL IkBa-CBG/CBR reporter, luminescence ratio, 4 h. Potency, µM (titrated, usually from 46.1 µM), most hits filed as inhibitors. hit rate 0.05% among 340,000; active means well fitted inhibition curve with a large enough effect in the signal ratio, with a control signal flat, not every such curve was filed as active; inconclusive means small, poorly fitted or top-dose-only effect, or effect the other way, or a change in a side signal; the % refers to the signal ratio
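Doxycycline induced both beetle luciferases in TMD8 lymphoma cells; IKK-driven degradation limits the IkappaBalpha-fused green signal, while red luminescence normalises for cell number and nonspecific effects. Compounds tested up to 46 uM, 4 hrs.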
DT40 TDP1 no CPT – qHTS for Inhibitors of human tyrosyl-DNA phosphodiesterase 1 (TDP1): qHTS in cells in absence of CPT. DT40 Tdp1-/- hTDP1 cells, no CPT, ATP luminescence, 48 h. Potency, µM (highest dose often 46.2 µM), hits mostly inhibitors. hit rate 15% among 420,000; further: nearly all actives have a fitted effect of over 55% in size
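A cellular qHTS used chicken DT40 cells lacking endogenous Tdp1 but carrying stably transfected human TDP1. Compounds were applied without camptothecin, and cell growth kinetics were judged by ATP-dependent luminescence after ≥48 hr.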
MCF10A rereplic – A quantitative high throughput screen for small molecules that induce DNA re-replication in MCF 10a normal breast cells. MCF 10A DNA re-replication, Hoechst nuclear intensity, 48 h. Potency, µM (titrated, usually from 46.1 µM), usual class: activators. hit rate 2.9% among 350,000; further: nearly all actives have a fitted effect of over 50% in size
SW480 rerep – A quantitative high throughput screen for small molecules that induce DNA re-replication in SW480 colon adenocarcinoma cells. SW480 DNA re-replication, Hoechst DNA content imaging, 48 h. Potency, µM (highest dose often 46.1 µM), most hits filed as activators. hit rate 1.8% among 340,000. AID 624297, 2012; further: nearly all actives have a fitted effect of over 55% in size
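Per well, 250 cells were exposed to pinned compound for 48 hr. Nuclear DNA was visualised with Hoechst (40 min, 37 C) and total object intensity recorded by fluorescence scanning.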
IL1B secr inh – qHTS for Inhibitors of Inflammasome Signaling: IL-1-beta AlphaLISA Primary Screen; THP-1 LPS/ATP IL-1B secretion, AlphaLISA, 16 h; stronger effect = lower value; activity change, % at 57.5 µM; hit rate 4.7% among 360,000; AID 743279, 2014; in the data active means activity change below about -50%; inconclusive means mostly about -30% to -49%
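Secreted IL-1B measured by AlphaLISA bead assay after 16 h compound exposure of THP-1 cells; compounds (final up to 57.5 uM) added 1 h before LPS (250 ng/mL) and ATP (1.25 mM) stimulation; lower signal means less secretion.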
DT40 TDP1 CPT – qHTS for Inhibitors of human tyrosyl-DNA phosphodiesterase 1 (TDP1): qHTS in cells in presence of CPT. chicken DT40 Tdp1-/-;hTDP1 cells + 20 nM CPT, ATP luminescence, 48 h. Potency, µM (highest dose often 46.2 µM), hits mostly inhibitors. hit rate 12% among 420,000. AID 686979, 2013; further: nearly all actives have a fitted effect of over 55% in size
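Cell growth measured by CellTiter-Glo luminescence after a minimum 48 h, 37 C compound exposure with 20 nM CPT in Tdp1-knockout DT40 cells stably expressing hTDP1, seeded 400/well; qHTS titration format.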
Hits are given with their value; . = inactive; ? = inconclusive; / = not tested or not shown; ! = not active in a repeat; [ ] = dose if it differs, or a comment. In the library only some 19% were active in any assay of this set; here they are far more common. Unless noted, the call rests on the fitted dose curve; in most records, active means well fitted curve in the direction sought with a large enough effect; inconclusive means small, poorly fitted or top-dose-only effect, or another doubt; inactive means no such curve, though single readings can be large; an effect the other way counts as inactive or inconclusive.

SMILES	BCR signal inh	DT40 TDP1 no CPT	MCF10A rereplic	SW480 rerep	IL1B secr inh	DT40 TDP1 CPT
CC(C)CN(CC(C)C)C(=O)CCCC(=O)N(CC(C)C)CC(C)C	.	16µM	.	.	.	?
CCOC(=O)c1c(C)[nH]c(C)c1C(=O)COC(=O)CCc1ccccc1	.	.	.	.	.	.
CC(C)CC(C(=O)O)N(Cc1ccccc1)Cc1ccccc1 (centres undefined)	.	?	.	.	.	.
Cc1ccccc1C1c2[nH]c3ccccc3c2C[C@H]2C(=O)N(C3CC3)CC(=O)N12 (some centres undefined)	.	?	.	.	.	?
Cc1ccc(C2CCN(C(=O)Nc3ccc(F)cc3)C2)cc1 (centres undefined)	?	?	.	.	-67.6	.
CSc1ncnc2c1cnn2-c1ccc(C)cc1C	.	?	.	.	.	.
CCOc1ccc(CN2CCN(c3ncnc4scc(-c5ccccc5)c34)CC2)cc1	.	8.2µM	.	.	.	?
OCCNC(=S)c1ccccc1	.	.	.	.	.	.
CCOC(=O)c1cnc2c(-c3ccccc3)c(-c3ccccc3)nn2c1C	.	?	?	.	.	.
CC(=O)c1c(C)[nH]c(C(=O)N2CCCC(C)C2)c1C (centres undefined)	.	.	.	2.3µM	.	.
COc1ccc(NC(=O)c2cc3nc(-c4ccccc4)cc(-c4ccccc4)n3n2)c(OC)c1	.	10µM	.	.[9.22 µM]	.	11.2µM
CCOC(=O)c1cc(NC(=O)c2ccc(OC)cc2)c(=O)n2c1oc1ccc(Cl)cc12	/	.	/	/	/	.
CC1(Cc2ccccc2OC(F)(F)F)C(=O)Nc2ccc(-c3ccsc3)cc21 (centres undefined)	/	18µM	/	/	.	?
CCc1ccc2c(CN3CCc4ccccc43)cc(=O)oc2c1	?	?	.	.[9.22 µM]	.	?
Cc1ccc(C23CC4CC(CC(C(=O)NC(C)C(N)=O)(C4)C2)C3)cc1 (centres undefined)	.	.	.	.	.	.
Cc1ccc(C)c(S(=O)(=O)NCc2ccncc2)c1	.	20.6µM	.	.	.	?
O=C(O)C[C@H](O)C[C@H](O)/C=C/c1c(C2CC2)nc2ccccc2c1-c1ccc(F)cc1	/	1.88µM	/	/	/	2.66µM
CCc1cccc2c(C(=O)CN3C(=O)NC4(CCc5ccccc54)C3=O)c[nH]c12 (centres undefined)	?	4.6µM	15µM	?	-58	4.6µM
CCOC(=O)C1=CC[C@@H](c2ccccc2)N(S(=O)(=O)c2ccc(C)cc2)[C@H]1c1ccccc1C	/	9.2µM	/	/	.	13µM
Cn1c(=O)c2c(nc(NCc3ccco3)n2CC(O)COc2ccccc2)n(C)c1=O (centres undefined)	.	9.2µM	.	.	.	?
Cc1cccc(NC(=O)CSCC(=O)Nc2cc(Cl)ccc2N2CCN(C)CC2)c1	.	?	.	.	-79	?
COc1ccc(NC(=O)N(CCC(C)C)C(C)c2cccs2)c(OC)c1 (centres undefined)	.	18µM	/	/	/	?
O=[N+]([O-])c1ccc(COc2ccc(CN3CCCCC3)cc2)cc1	/	?	.	?	.	?
Cc1[nH][nH]c(=O)c1C(c1ccc(-c2ccc(Cl)c(C(=O)O)c2)o1)c1c(C)[nH][nH]c1=O	.	.	.	.	.	.
CCOC(=O)c1ccc(Nc2nnc3nc(C)cc(C)n23)cc1	.	.	.	.	.	.
SMILES	BCR signal inh	DT40 TDP1 no CPT	MCF10A rereplic	SW480 rerep	IL1B secr inh	DT40 TDP1 CPT
CN(C)CCN1CCN(C2CN(Cc3cn(Cc4ccc(Cl)cc4)nn3)S(=O)(=O)C2)CC1 (centres undefined)	/	.	/	/	.	.
COC(=O)[C@@]1(Cc2ccc(F)cc2)[C@H]2c3cc(C(=O)N(C)C)n(Cc4ccc(C)c(F)c4F)c3C[C@H]2CN1C(=O)c1ccccc1	/	?	/	/	-75	?
Cc1ccc(N2CC(C(=O)Nc3nnc(SCCN4CCOCC4)s3)CC2=O)cc1 (centres undefined)	.	.	.	.	.	.
Cc1c(C(=O)O)sc2nc3n(c(=O)c12)CCCCC3	/	.	.	.	.	.
CC(C)NC(=O)c1cn(C2CCCN(C(=O)c3cc4ccccc4oc3=O)C2)nn1 (centres undefined)	/	.	/	/	/	.[9.04 µM]
CC(C)C(C)/C=C/C(C)C1CCC2C3=CC=C4CC(O)CCC4(C)C3CCC21C (centres undefined)	/	.	/	/	/	.
O=C1COc2ccc(-c3n[nH]c(=O)c4ccccc34)cc2N1	.	?	?	.	.	.
COCCNc1nc(-c2ccoc2)nc2ccccc12	/	.	/	/	/	?
COc1ccc(S(=O)(=O)N(Cc2nc(-c3cccc(C)c3)no2)C2CCCCC2)cc1	/	?	/	/	/	14.6µM
O=C(NC1CCC(O)CC1)c1ccc(-c2ccc(Cl)cc2)o1 (centres undefined)	.	?	.	.	-62.4	?
COc1ccc(C2CC(=O)Oc3cc(C)c(Cl)c(C)c32)cc1 (centres undefined)	.	?	18µM	.	.	?
CCOc1ccccc1N1CC(C(=O)N2CCc3ccccc3C2)CC1=O (centres undefined)	.	14.6µM	.	.	.	16.4µM
COc1cc(OC)c(OC)cc1/C=C/c1nc2ccccc2o1	/	13µM	/	/	/	?
Cc1ccccc1NC(=O)Nc1nc(C(N)Cc2ccccc2)cs1 (centres undefined)	/	23µM	/	/	-56	23µM
COc1ccccc1/C=C/C(=O)Nc1cccnc1Cl	?	.	.	.	-55	.
CN(C)c1ccc(NC(=O)CSC2=Nc3ccccc3C3=NC(CC(=O)NCc4ccc5c(c4)OCO5)C(=O)N23)cc1 (centres undefined)	.	?	/	/	/	?
COCCN1C[C@@H](CO)O[C@@H](n2cnc3c(NCc4ccco4)ncnc32)C1	/	.	/	/	.	.
Cc1ccc(C(=O)N2CCCN(c3nc4cc5c(cc4cc3C#N)OCO5)CC2)cc1	?	15µM	8.2µM	13µM	.	?
CC(=O)Nc1cccc(-c2ccnc3c2CC(C(=O)NCc2ccc(N(C)C)cc2)O3)c1 (centres undefined)	/	18µM	/	/	.	13µM
CS(=O)(=O)Nc1cccc(-c2cc(NC=O)c3ncc(-c4ccc(F)c(Cl)c4)n3c2)c1	/	15µM	/	/	.	9.2µM
CN(C(=O)c1ccc(NC(=O)Cc2cccc(NC(=O)C3CCCN(C(=O)C4CCCC4)C3)c2)cc1)C1CCCC1 (centres undefined)	.	?	?	.	.	21µM
Cc1ccc(NS(=O)(=O)c2c(C(=O)N3CCCCCC3)c(C)n(C)c2C)c(C)c1	.	.	.	.	.	?
COc1ccc2c(-c3ccccc3)cc(SCC(=O)NC3CCS(=O)(=O)C3)nc2c1 (centres undefined)	.	.	.	.	-82	.
CC(C)N1CCc2c(sc(NC(=O)c3ccc4ccccc4c3)c2C(N)=O)C1	?	?	9.2µM	15µM	-84	15µM
CCCCCCCC/C=C\CCCCCCCC(=O)O	.	.	30µM!	.	.	.
CCCCn1c(N)c(N(CCC(C)C)C(=O)CN2C(=O)C3CCCCC3C2=O)c(=O)[nH]c1=O (centres undefined)	.	.	.	.	.	.
O=C(NCCc1ccccc1)c1cc(Nc2ccccc2)nc2ccccc12	.	?	/	/	/	?
COc1ccc(C2c3c(n(C)c4ccccc34)C(=O)N2CC(=O)Nc2ccc(Cl)cc2)cc1 (centres undefined)	/	?	/	/	/	18.4µM
CCCC1(c2ccccc2)NC(=O)N(CC(=O)Nc2ccccc2C(F)(F)F)C1=O (centres undefined)	.	.	.	.	.	.
CCCCCn1c(CNC(=O)c2ccc(F)cc2)nc2ccccc21	/	21µM	/	/	/	16µM

High-throughput results: PubChem BioAssay, National Center for Advancing Translational Sciences (NCATS)
